Laboratory results as given in PubChem BioAssay (Tox21).
Inconclusive results are not listed. Activity calls are given as the source filed them. Calls follow the shape of the dose curve; as a rule, active = well fitted curve in the direction sought with a large enough effect in the repeat runs; inconclusive = weak or mixed curves; inactive = no such curve, though single readings can be large; an effect the other way counts as inactive or inconclusive.

How the values were obtained:
[1] = qHTS RealTime-Glo MT Cell Viability Assay in HepG2 cells - 40 hour (AID 1224870); conditions: RealTime-Glo luminescence; series mostly up to 76.8 µM; also: nearly all actives have a fitted effect of over 50% in size
How it was run: (§1)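 HepG2 cells (600/well) mixed with RealTime-Glo MT reagent, settled 5 h at 37 C/5% CO2 before compound addition. Nonlytic NanoLuc luminescence from viable-cell prosubstrate reduction read repeatedly during 40 h treatment at 37 C.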

[2] = A CellTox Green Cytotoxicity Assay to monitor cytotoxicity in HEK293 cells - 40 hour (AID 1224871); conditions: CellTox Green fluorescence; series mostly up to 76.8 µM; also: nearly all actives have a fitted effect of over 45% in size
How it was run: (§2)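 Tox21 screen in HEK293: membrane-impermeant cyanine dye fluoresces on binding dead-cell DNA; compound pinned 5 h post-seeding, plates held at 37 C, signal read repeatedly through 40 h.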

[3] = qHTS RealTime-Glo MT Cell Viability Assay in HEK293 cells - 16 hour (AID 1224872); conditions: RealTime-Glo luminescence; series mostly up to 76.8 µM; also: top concentration of the series differs between compounds; nearly all actives have a fitted effect of over 50% in size
How it was run: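 Luminescence generated by NanoLuc from substrate produced by living HEK293 cells served as the viability signal. Each value reflects the reading at its stated time point during continuous 40 h compound exposure at 37 C.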

[4] = qHTS RealTime-Glo MT Cell Viability Assay in HepG2 cells - 8 hour (AID 1224873); conditions: RealTime-Glo luminescence; series mostly up to 76.8 µM; also: nearly all actives have a fitted effect of over 55% in size
How it was run: as §1

[5] = qHTS RealTime-Glo MT Cell Viability Assay in HEK293 cells - 40 hour (AID 1224874); conditions: RealTime-Glo luminescence; max response: hits give low values; also: nearly all actives have a fitted effect of over 50% in size
How it was run: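 HEK293 + NanoLuc + prosubstrate, 600 cells/well; 5 h, 37 C/5% CO2; compound 23 nL in DMSO by pintool; 37 C; luminescence read at 0, 8, 16, 24, 32 and 40 h time points.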

[6] = A CellTox Green Cytotoxicity Assay to monitor cytotoxicity in HEK293 cells - 24 hour (AID 1224875); conditions: CellTox Green fluorescence; series mostly up to 76.8 µM; also: nearly all actives have a fitted effect of over 45% in size
How it was run: as §2

[7] = A CellTox Green Cytotoxicity Assay to monitor cytotoxicity in HepG2 cells - 16 hour (AID 1224876); conditions: CellTox Green fluorescence; series mostly up to 76.8 µM; also: nearly all actives have a fitted effect of over 45% in size
How it was run: (§3)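 Measurements at 0, 8, 16, 24, 32 and 40 h of treatment captured CellTox Green fluorescence in HepG2 cells that had been co-plated with reagent and preincubated 5 h at 37 C/5% CO2.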

[8] = qHTS RealTime-Glo MT Cell Viability Assay in HepG2 cells - 32 hour (AID 1224877); conditions: RealTime-Glo luminescence; series mostly up to 76.8 µM; also: nearly all actives have a fitted effect of over 55% in size
How it was run: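 Tox21 10K library screened in qHTS format on HepG2 cells carrying RealTime-Glo reagents. Compounds were added after a 5 h preincubation, and the luminescent signal from continuous culture was measured repeatedly during 40 h treatment.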

[9] = A CellTox Green Cytotoxicity Assay to monitor cytotoxicity in HepG2 cells - 24 hour (AID 1224878); conditions: CellTox Green fluorescence; series mostly up to 76.8 µM; also: nearly all actives have a fitted effect of over 45% in size
How it was run: as §3

[10] = A CellTox Green Cytotoxicity Assay to monitor cytotoxicity in HepG2 cells - 40 hour (AID 1224879); conditions: CellTox Green fluorescence; series mostly up to 76.8 µM; also: nearly all actives have a fitted effect of over 40% in size
How it was run: as §3
% is scaled to controls: 0 for no effect and ±100 for the full control effect.

CC/C=C\CCCCO
inactive: Potency [1] | Potency [2] | Potency [3] | outcome [4] | max response [5] 1.83% | Potency [6] | Potency [7] | Potency [8]

C=CCSCC1Nc2cc(Cl)c(S(N)(=O)=O)cc2S(=O)(=O)N1 (centres undefined)
inactive: Potency [1] | Potency [2] | Potency [3] | outcome [4] | max response [5] 10.2% | Potency [6] | Potency [7] | Potency [8] | Potency [9] | Potency [10]

CO[Si](OC)(OC)OC
inactive: Potency [1] | Potency [2] | Potency [3] | outcome [4] | max response [5] 16.8% | Potency [6] | Potency [7] | Potency [8] | Potency [9] | Potency [10]

FC(F)(F)C(F)(F)C(F)(F)C(F)(F)C(F)(F)C(F)(F)C(F)(F)C(F)(F)C(F)(F)C(F)(F)F
inactive: activity change, negative = cytotoxic [1] -1.18% [at 6.97 µM] | cytotoxicity increase [2] -18% [at 6.97 µM] | activity change, negative = cytotoxicity [3] -4.72% [at 6.97 µM] | viability change, negative = cytotoxic [4] 3.63% [at 6.97 µM] | max response [5] -1.44% | activity change [6] -7.77% [at 6.97 µM, hits give high values] | cytotoxicity increase [7] 1.39% [at 6.97 µM] | activity change, negative = cytotoxic [8] -2.37% [at 6.97 µM] | cytotoxicity [9] 4.69% [at 6.97 µM] | cytotoxicity increase [10] 1.66% [at 6.97 µM]

OC[C@H]1O[C@@H]2O[C@H]3[C@H](O)[C@@H](O)[C@@H](O[C@H]4[C@H](O)[C@@H](O)[C@@H](O[C@H]5[C@H](O)[C@@H](O)[C@@H](O[C@H]6[C@H](O)[C@@H](O)[C@@H](O[C@H]7[C@H](O)[C@@H](O)[C@@H](O[C@H]8[C@H](O)[C@@H](O)[C@@H](O[C@H]9[C@H](O)[C@@H](O)[C@@H](O[C@H]1[C@H](O)[C@H]2O)O[C@@H]9CO)O[C@@H]8CO)O[C@@H]7CO)O[C@@H]6CO)O[C@@H]5CO)O[C@@H]4CO)O[C@@H]3CO
inactive: Potency [1] | Potency [2] | Potency [3] | outcome [4] | max response [5] 1.22% | Potency [6] | Potency [7] | Potency [8] | Potency [9] | Potency [10]

CCCC=O
inactive: Potency [1] | Potency [2] | Potency [3] | outcome [4] | max response [5] 6.1% | Potency [6] | Potency [7] | Potency [8] | Potency [9] | Potency [10]

CC(C)(C)OC(=O)N1C[C@@H](F)C[C@H]1C(=O)O
inactive: Potency [1] | Potency [2] | Potency [3] | outcome [4] | max response [5] 2.11% | Potency [6] | Potency [7] | Potency [8] | Potency [9] | Potency [10]

CC(=O)CCc1ccc(O)cc1
inactive: Potency [1] | Potency [2] | Potency [3] | outcome [4] | max response [5] -1.37% | Potency [6] | Potency [7] | Potency [8] | Potency [9] | Potency [10]

Cc1ccccc1Br
inactive: Potency [1] | Potency [2] | Potency [3] | outcome [4] | max response [5] 5.36% | Potency [6] | Potency [7] | Potency [8] | Potency [9] | Potency [10]

NCCNC(=O)c1ccc(Cl)cn1
inactive: Potency [1] | Potency [2] | Potency [3] | outcome [4] | max response [5] 0.469% | Potency [6] | Potency [7] | Potency [8] | Potency [9] | Potency [10]

CC(C)=CCC/C(C)=C/C(=O)O
inactive: Potency [1] | Potency [2] | Potency [3] | outcome [4] | max response [5] 0.0826% | Potency [6] | Potency [7] | Potency [8]

COC(=O)c1ccc(C(=O)OC)c(C(=O)OC)c1
inactive: Potency [1] | Potency [2] | Potency [3] | outcome [4] | max response [5] 1.35% | Potency [6] | Potency [7] | Potency [8]

CCN1CCN(c2cc3c(cc2F)c(=O)c(C(=O)O)cn3C2CC2)CC1
inactive: Potency [1] | Potency [2] | Potency [3] | outcome [4] | max response [5] -0.866% | Potency [6] | Potency [7] | Potency [8] | Potency [9] | Potency [10]

Nc1cc(N)cc(C(=O)O)c1
inactive: Potency [1] | Potency [2] | Potency [3] | outcome [4] | max response [5] 8.18% | Potency [6] | Potency [7] | Potency [8] | Potency [9] | Potency [10]

CNc1ncnc2nc[nH]c12
inactive: Potency [1] | Potency [2] | Potency [3] | outcome [4] | max response [5] 3.96% | Potency [6] | Potency [7] | Potency [8] | Potency [9] | Potency [10]

CCC(=O)/C=C/c1ccc(OC)cc1
inactive: Potency [1] | Potency [2] | Potency [3] | outcome [4] | max response [5] -0.0895% | Potency [6] | Potency [7] | Potency [8] | Potency [9] | Potency [10]

NC(=O)c1ncn([C@@H]2O[C@H](CO)[C@@H](O)[C@H]2O)c1N
inactive: Potency [1] | Potency [2] | Potency [3] | outcome [4] | max response [5] -6.56% | Potency [6] | Potency [7] | Potency [8] | Potency [9] | Potency [10]

CC(C)CCCCCCN
inactive: Potency [1] | Potency [2] | Potency [3] | outcome [4] | max response [5] -7.14% | Potency [6] | Potency [7] | Potency [8] | Potency [9] | Potency [10]

CCCCN(CCO)CCO
inactive: Potency [1] | Potency [2] | Potency [3] | outcome [4] | max response [5] 19% | Potency [6] | Potency [7] | Potency [8] | Potency [9] | Potency [10]
